Active and inactive are the calls of the source. Calls come from the whole dose curve; as a rule, active = well fitted curve in the direction sought with a large enough effect; inconclusive = small, poorly fitted or top-dose-only effect, or another doubt; inactive = no such curve, though single readings can be large or run the other way.

The nature of the assay: Validation qHTS assay for inhibitors of Activation Induced Cytidine Deaminase (AID): UDG Counterscreen signal (AID 1347427). Note: 0% is about no effect. To be noted: biochemical UDG counterscreen, fluorescence signal; series mostly up to 115 µM; activity, negative = inhibition: at the top concentration. The gist of the method:
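Counterscreen read of UDG activity (2 U/mL, 4/3x) in the FRET deamination format with AID (1 uM, 4/3x), DJC20/DJC23 substrates (250 nM, 4x), 4 h at room temperature. NaOH stop, fluorescence at 560 ex/665 em.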
In general terms: In qHTS, concentration-response curves come from the screen itself.
Regarding `c1ccc(CN2CCC3(CCCc4ccccc43)CC2)cc1`, the “activity, negative = inhibition” value is -0.64% (inactive).

Consider `CCN(CC)CCOC(=O)c1cc(Cl)c(N)cc1OC`, for which the “activity, negative = inhibition” value was 6.54% (inactive). On to `COc1ccccc1N1CCN(CCN(C(=O)c2ccc(F)cc2)c2ccccn2)CC1`, for which the “activity, negative = inhibition” value was 11.1% (inactive). Turning to `CN1CCCC1CCOC(C)(c1ccccc1)c1ccc(Cl)cc1` (stereo not drawn), the “activity, negative = inhibition” value is 1.51% (inactive). As for `Cc1ccc2c(c1)C(N1CCN(C)CC1)=Nc1cccnc1N2`, the figure is 6.43% (inactive). As for `CCCCCCCCCCCCCCSCC(=O)O`, the “activity, negative = inhibition” value was 9.47% (inactive). To `CCCCCC[C@@H]([C@@H](C)O)n1cnc2c(N)ncnc21` belongs 12.1% (inactive); to `CC1CCN(CC[C@H]2CCCN2S(=O)(=O)c2cccc(O)c2)CC1`, 9.37% (inactive); to `CC1CNCCN1S(=O)(=O)c1cccc2cnccc12` (stereo not drawn), 3.45% (inactive). As for `COc1ccc(CCn2nnnc2C2(c3ccc(C)cc3)CC2)cc1`, the figure is 4.69% (inactive); as for `O=C(O)c1cc2cc(F)ccc2[nH]1`, -0.653% (inactive). To `OCC1NCC(O)C(O)C1O` (stereo not drawn) belongs 12.3% (inactive); to `N[C@H](C(=O)O)c1cc(O)cc(O)c1`, 11.8% (inactive).

On to `C[C@]12C=CC(=O)C=C1CC[C@@H]1C2=CC[C@]2(C)[C@@H](C(=O)CN3CCN(c4cc(N5CCCC5)nc(N5CCCC5)n4)CC3)CC[C@@H]12`, for which the “activity, negative = inhibition” value is -15.1% (inactive). To `CCCCS(=N)(=O)CC[C@H](N)C(=O)O` (stereo partly drawn) belongs 3.88% (inactive). Regarding `COc1cc(CNC(=O)CCCCCCC(C)C)ccc1O`, the “activity, negative = inhibition” value is 1.27% (inactive).

In the case of `c1ccc2c(c1)CCC[C@H]2Nc1nc2ccccc2[nH]1`, the “activity, negative = inhibition” value was -1.13% (inactive). Take `Oc1cc2c(cc1O)C(c1ccccc1)CNCC2` (stereo not drawn): the “activity, negative = inhibition” value was 8.74% (inactive). To `Nc1ncnc2c1nc(Sc1ccc(Cl)cc1)n2[C@H]1OC2COP(=O)(O)O[C@@H]2C1O` (stereo partly drawn) belongs 16.4% (inactive).

As to `O=[N+]([O-])c1cccc2cn[nH]c12`, the “activity, negative = inhibition” value was 13.1% (inactive). As for `COc1ccc2c(c1)CCC1C2CC[C@@]2(C)C1CC[C@@H]2NCCCCCCN1C(=O)C=CC1=O` (stereo partly drawn), the figure is 6.08% (inactive).

Take `CC(C)C[C@H](NC(=O)C1OC1C(=O)O)C(=O)NCCCCN=C(N)N` (stereo partly drawn): the “activity, negative = inhibition” value is -7.3% (inactive). To `CC[N+](CC)(CC)CC(=O)Nc1c(C)cccc1C` belongs 9.32% (inactive); to `C=CC[C@H](N)C(=O)O`, 5.05% (inactive). As for `N[C@@H](Cc1ccc(O)c(I)c1)C(=O)O`, the figure is 13.6% (inactive); as for `CN1CCC2(CCN3CCc4c(oc5ccccc45)C3C2)N(C)C1=O` (stereo not drawn), 3.43% (inactive); as for `CC(N)(Cc1ccc(O)c(O)c1)C(=O)O` (stereo not drawn), -5.32% (inactive). To `CNCCc1cnc(CCC(c2ccccc2)c2ccccc2)[nH]1` belongs 9.23% (inactive). In the case of `CN1C2CCC1CC(OC(c1ccccc1)c1ccccc1)C2` (stereo not drawn), the “activity, negative = inhibition” value was 9.6% (inactive). To `CCN1C(=O)C=CC1=O` belongs 7.32% (inactive); to `N[C@@H](Cc1c[nH]c2ccccc12)C(=O)O`, -2.42% (inactive); to `COCc1nc2c([nH]1)c(=O)n(C)c(=O)n2CC(C)C`, 8.1% (inactive). To `NC1(C(=O)O)CC1` belongs -0.503% (inactive). To `CCSC(=N)N` belongs 8.03% (inactive). Turning to `COc1ccccc1N1CCN(CCCCN2C(=O)c3ccccc3C2=O)CC1`, the “activity, negative = inhibition” value is -12.4% (inactive). Turning to `COc1ccc(-c2cc3ncc(C)n3c(Nc3ncccc3C(N)=O)n2)cc1OC`, the “activity, negative = inhibition” value is 11.4% (inactive).

On to `Cc1nc(N=Nc2cc(S(=O)(=O)O)c3cc([N+](=O)[O-])cc(S(=O)(=O)O)c3c2)c(COP(=O)(O)O)c(C=O)c1O`, for which the “activity, negative = inhibition” value was 5.39% (inactive). To `NS(=O)(=O)c1cccc2c1c([N+](=O)[O-])cc1nc(O)c(O)nc12` belongs 6.35% (inactive).

Values taken from PubChem BioAssay (NCATS).
